Common to all, as to assay: NCI-60 one-dose screen, 48 h (100 = growth as untreated, 0 = no growth, -100 = all killed)
Common to all, as to conditions: 10 µM unless noted

The subject of assay [1] is MOLT-4 leukemia.
Assay [2] has as its system SR leukemia.
Assay [3] concerns RPMI-8226 leukemia.
Assay [4] concerns OVCAR-8 ovarian.
For assay [5], the system named is OVCAR-5 ovarian.
In assay [6] the test system is OVCAR-4 ovarian.
Assay [7] relates to SK-OV-3 ovarian.
Assay [8] deals with IGROV1 ovarian.
In assay [9] the test system is HS 578T breast.
Assay [10] has as its system NCI/ADR-RES ovarian.
In assay [11] the test system is T-47D breast.
Assay [12] deals with BT-549 breast.
For assay [13], the system named is MDA-MB-435 melanoma.
Assay [14] relates to SW-620 colon.
For assay [15], the system named is MCF7 breast.
The test system of assay [16] is HCT-116 colon.
Assay [17] relates to HCC-2998 colon.
In assay [18] the test system is KM12 colon.
Assay [19] has as its system OVCAR-3 ovarian.

“And” between values parts separate entries of the source, which are not always exact repeats. Identical values can stand only once. The panel holds about 83,000 compounds, 20% with a hit somewhere; the sample as a whole holds those more often.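 Activity criterion: percent growth below 10, measured after cells in 96-well plates were exposed to a single compound concentration for 48 hours.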 The source made the active and inactive calls.

The results in this text go back to PubChem BioAssay (NCI).

With `Cc1c(C)c(N)c(C)c(C)c1N`, the growth is 84.1% (inactive) in [1]; 69.5% (inactive) in assay [2]; 98.7% (inactive) in [3]; 83.8% (inactive) in assay [4]; 85.1% (inactive) in assay [5]; 75.6% (inactive) in assay [6]. The growth in assay [7] was 91.3% (inactive); in assay [8], 80.7% (inactive); in [9], 114% (inactive); in assay [10], 96.1% (inactive); in assay [11] it was 92.6% (inactive); in assay [12], 104% (inactive). Besides, the growth was 107% (inactive) in assay [13]; 51.8% (inactive) in [14]; 46.5% (inactive) in assay [15]; 59.3% (inactive) in assay [16]; 106% (inactive) in [17]; 98.4% (inactive) in [18].

Turning to `COc1ccc(/C=C(/C)[N+](=O)[O-])cc1OC`, the growth in assay [1] is 0.86% (active) and -1.19% (active); in assay [2], -21.8% (active) and -5.49% (active); in [3] it was -17.9% (active) and -7.74% (active); in assay [4] it was 6.5% (active); in [5] it was 91.4% (inactive) and 66.7% (inactive); in assay [6], 32.7% (inactive). Also, the growth was 112% (inactive) and 108% (inactive) in assay [7]; 10.8% (inactive) and -20.9% (active) in [8]; -94.1% (active) and -99.7% (active) in [19]; 74.7% (inactive) and 3.26% (active) in [10]; 2.51% (active) and -36.5% (active) in [11]; 14.8% (inactive) and 8.73% (active) in assay [13]. Besides, the growth in [14] is -71.8% (active) and -74.3% (active); in [15], -16.3% (active) and 4.76% (active); in assay [16] it was -69.8% (active) and -100% (active); in assay [17], 35.9% (inactive) and 59.2% (inactive); in assay [18], 49% (inactive) and 37.1% (inactive).

With `CC(C)COC(=O)Cc1ccccc1`, the growth in assay [1] is 103% (inactive); in [2], 100% (inactive); in assay [3], 103% (inactive); in [4], 110% (inactive); in assay [5] it was 106% (inactive); in assay [6] it was 105% (inactive). Besides, the growth in assay [7] is 105% (inactive); in [8], 109% (inactive); in assay [19] it was 111% (inactive); in assay [10], 110% (inactive); in assay [12] it was 108% (inactive); in assay [13], 106% (inactive). Also, the growth is 107% (inactive) in assay [14]; 106% (inactive) in assay [15]; 105% (inactive) in assay [16]; 107% (inactive) in assay [17]; 105% (inactive) in [18].

For the molecule `O=[N+]([O-])c1ccc(CI)cc1`, the growth is 14.7% (inactive) in assay [1]; 34.4% (inactive) in assay [2]; 53.2% (inactive) in assay [3]; 84.4% (inactive) in assay [4]; 96.8% (inactive) in assay [5]; 102% (inactive) in assay [6]. Moreover, the growth in [7] was 116% (inactive); in assay [8] it was 115% (inactive); in assay [9] it was 111% (inactive); in assay [11], 73.3% (inactive); in assay [12], 98.6% (inactive); in [13], 90.4% (inactive). For the same molecule, the growth was 26.4% (inactive) in assay [14]; 21.7% (inactive) in assay [15]; 1.59% (active) in assay [16]; 108% (inactive) in assay [17]; 106% (inactive) in [18].

Regarding `Cc1cc(N(CCCl)CCCl)ccc1/C=N\NC(=O)c1cccnc1`, the growth in assay [1] was 49.6% (inactive) and 60.5% (inactive); in [2] it was 23.4% (inactive) and 54.5% (inactive); in assay [3] it was 85.7% (inactive) and 86.1% (inactive); in assay [4], 88.4% (inactive) and 80.2% (inactive); in [5], 33.9% (inactive) and 74% (inactive); in [6], 93.2% (inactive) and 80.5% (inactive). Further, the growth in [7] was 74.2% (inactive) and 102% (inactive); in assay [8] it was 79.9% (inactive) and 82.6% (inactive); in assay [10], 81.6% (inactive) and 82.4% (inactive); in assay [11], 57.5% (inactive) and 60.7% (inactive); in assay [12], 86% (inactive) and 78.8% (inactive); in assay [13], 91.3% (inactive) and 88.1% (inactive). Besides, the growth in assay [14] was 91.4% (inactive); in assay [15], 50.4% (inactive) and 59.7% (inactive); in assay [16], 84% (inactive) and 79.2% (inactive); in assay [17], 97.1% (inactive) and 102% (inactive); in assay [18] it was 104% (inactive) and 95.1% (inactive).

Consider `COc1ccc(C(C#N)C(C)=O)cc1` (configuration not stated), for which the growth in assay [1] is 99.7% (inactive); in assay [2] it was 98.8% (inactive); in assay [3], 101% (inactive); in [4] it was 95.5% (inactive); in assay [5] it was 95.3% (inactive); in assay [6], 131% (inactive). The growth in assay [7] was 99% (inactive); in assay [8], 114% (inactive); in [10], 102% (inactive); in [11], 104% (inactive); in assay [12] it was 100% (inactive); in assay [13], 123% (inactive). The figures for the growth in assay [15], in assay [16] and in assay [18] were 102% (inactive), 105% (inactive) and 98.5% (inactive), respectively.

Consider `O=C(O)CNCP(=O)(O)O`, for which the growth was 92.4% (inactive) in assay [1]; 95.3% (inactive) in assay [2]; 99.1% (inactive) in assay [3]; 104% (inactive) in assay [4]; 120% (inactive) in [5]; 111% (inactive) in assay [6]. The growth was 113% (inactive) in assay [7]; 106% (inactive) in [8]; 119% (inactive) in assay [19]; 110% (inactive) in assay [10]; 111% (inactive) in assay [11]; 104% (inactive) in assay [13]. For the same molecule, the growth is 110% (inactive) in [14], 96.2% (inactive) in assay [15], 103% (inactive) in assay [16] and 113% (inactive) in [18].
